Most compounds without a hit are left out; they make up all but 1.5% or so of the library.
PLK1 inh: blocks human PLK1 kinase activity | recombinant PLK1 kinase, TR-FRET peptide phosphorylation | inhibition, % at 10 µM | actives 0.53% (n = 97,000) | AID 619;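 active = inhibition of 50% or more in the single-concentration screen; inactive = inhibition below 50%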;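 note: 0% = DMSO max control and 100% = H-89 dihydrochloride min control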
Plk1 PBD FP: Plk1 (human) PBD binding inhibition; Plk1 PBD phosphopeptide binding, fluorescence polarization; inhibition, %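 (tested at about 20 µM)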; P53350; actives 0.13% (n = 97,000); in the data active = inhibition above about 34%, passing the limit was not always enough
ROCK2 blocker: inhibitors of human Rho kinase 2; O75116; actives 0.35% (n = 60,000); AID 604; inhibition, % at 6 µM; purified ROCK2, Kinase-Glo ATP depletion luminescence;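 active = inhibition above the screen-wide mean inhibition plus 3 SD, cut at about 18% in these data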;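 note: plate controls were DMSO wells for no effect and Y-27632 control wells after no-enzyme background subtraction for full effect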
PKA inh: PKA (human) kinase inhibition. PKA Kemptide phosphorylation, Kinase-Glo ATP luminescence. inhibition, % at 6 µM. actives 0.1% (n = 65,000). AID 524;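 active = inhibition above the screen-wide mean inhibition plus 3 SD, cut at about 21% in these data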
JNK3 blocker: blocks human JNK3 kinase activity; actives 0.61% (n = 60,000); purified JNK3 kinase activity, HTS; P53779; inhibition, % at 8 µM; in the data active = inhibition above about 17%;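 note: 0% = DMSO and 100% = reference inhibitor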
Target sequence (P53779 whole entry, looked up): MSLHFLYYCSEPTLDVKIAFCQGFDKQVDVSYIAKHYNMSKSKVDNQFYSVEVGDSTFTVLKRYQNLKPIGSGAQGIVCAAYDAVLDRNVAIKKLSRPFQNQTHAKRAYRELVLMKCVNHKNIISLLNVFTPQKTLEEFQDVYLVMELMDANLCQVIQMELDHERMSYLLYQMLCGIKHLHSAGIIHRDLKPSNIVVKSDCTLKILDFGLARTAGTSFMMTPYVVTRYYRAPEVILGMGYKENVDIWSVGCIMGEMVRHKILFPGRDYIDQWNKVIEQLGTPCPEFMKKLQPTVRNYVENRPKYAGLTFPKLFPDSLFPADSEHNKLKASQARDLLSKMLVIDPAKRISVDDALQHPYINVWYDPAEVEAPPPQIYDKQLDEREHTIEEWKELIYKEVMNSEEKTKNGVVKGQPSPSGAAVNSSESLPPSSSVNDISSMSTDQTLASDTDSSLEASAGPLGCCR
FAK blocker: FAK (human) kinase inhibition | Q05397 | biochemical FAK kinase activity assay | inhibition, %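 (tested at 7 µM)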 | actives 0.84% (n = 97,000) | AID 727;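 note: 0% = DMSO and 100% = reference compound high control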
FAK inh confirm: confirmation of human focal adhesion kinase (FAK) inhibitors | shares compounds with FAK blocker | inhibition, % at 7 µM | FAK kinase biochemical inhibition assay | actives 28% (n = 750)
An asterisk follows results filed as active; . = not tested or not shown. Cut-off read from the data, not from the text of the source, unless noted: active = inhibition above about 19%; inactive = the rest.

SMILES | PLK1 inh | Plk1 PBD FP | ROCK2 blocker | PKA inh | JNK3 blocker | FAK blocker | FAK inh confirm
O=C(Nc1nnc(Cc2ccc(Cl)cc2)s1)c1ccco1 | 3.1 | 4.9 | . | . | . | 1.0 | .
CCCCn1c(NC(=O)c2ccccc2Cl)c(C#N)c2nc3ccccc3nc21 | -1.8 | -17.6 | 0.2 | -4.4 | 0.2 | 27.8* | -1.3
Cc1ccc(N(C)C(=O)N2CCN(S(=O)(=O)c3ccc4ccccc4c3)CC2)cc1 | 5.7 | 0.5 | . | . | . | -1.2 | .
O=c1[nH]nnc2sc3c(c12)CCCC3 | -4.1 | 4.5 | . | 1.9 | . | 27.1* | 12.6
CCOC(=O)C(NC(C)=O)C(OC(C)=O)c1cccc([N+](=O)[O-])c1 (stereo not given) | -3.8 | -12.6 | . | . | . | -3.1 | .
Cc1cc(C(=O)CSc2nc3ccccc3[nH]2)c(C)n1C | -4.9 | 7.8 | -0.7 | -6.1 | 5.2 | 1.8 | .
Cn1c(=O)c2c3c(sc2n2c(SCc4ccc5c(c4)OCO5)nnc12)COC(C)(C)C3 | . | . | 0.7 | 2.6 | -2.1 | . | .
CC(C)(C)Nc1cccccc1=O | 0.2 | -16.8 | 2.9 | 4.4 | -3.5 | 3.1 | .
CCc1nc(N)c(C#N)c(-c2ccc(F)cc2)c1C | -7.2 | -11.4 | . | . | . | 1.7 | .
O=C(COc1ccc(/C=N/NC(=O)c2cc3ccccc3o2)cc1Br)Nc1ccccc1 | -9.9 | -24.7 | . | . | . | 26.1* | 35.6*
CCOc1ccccc1NC(=O)NS(=O)(=O)c1ccc(C)cc1 | -15.0 | 5.9 | . | . | . | -2.5 | .
COc1ccc2c(c1)CCc1c(C(=O)Nc3ccn(Cc4ccc(C)cc4)n3)noc1-2 | -3.5 | 7.5 | -1.0 | 4.8 | -5.9 | 25.5* | -1.0
CN1C(=O)c2cccc3c(S(=O)(=O)NCc4ccco4)ccc1c23 | -11.5 | 11.7 | 10.3 | 8.5 | -8.8 | 36.2* | 21.2*
COc1ccc2oc(=O)c(-c3nnc(NCc4ccco4)s3)cc2c1 | -0.7 | -24.4 | 5.6 | 6.9 | 7.4 | 20.8* | 4.9
O=C(Nc1ccc(Cl)cc1)N(C1=NCCC1)c1ccc(OC(F)F)cc1 | 0.6 | -35.5 | . | . | . | -6.7 | .
Cc1cc(C)cc(CC(Cc2nc3ccccc3[nH]2)c2nc3ccccc3[nH]2)c1 (stereo not given) | -5.0 | -4.8 | . | . | . | 5.7 | .
Cc1cc(NC(=O)CSc2nc(C(C)C)nc3ccccc23)no1 | 0.1 | -30.6 | . | . | . | 44.8* | 27.9*
O=C1c2ccccc2C(Nc2cccc(C(F)(F)F)c2)N1Cc1ccco1 (stereo not given) | -4.6 | 1.1 | 2.2 | 2.6 | 0.4 | 19.8* | 6.8
CCCOc1ccc(/C=N/NC(=O)c2ccc(Cn3cc([N+](=O)[O-])cn3)o2)cc1 | -14.0 | 18.9 | . | . | . | 23.9* | 18.5
Cc1ccccc1-n1c(SCc2ccccn2)nc2n[nH]c(C)c2c1=N | 9.9 | -4.2 | 1.5 | 0.4 | 11.9 | 30.2* | 9.9
O=C(Cc1ccccc1)Nc1ccc(N2CCCC2)cc1 | -3.0 | -5.4 | . | . | . | 30.3* | 15.6
CCOc1ccc(S(=O)(=O)N/N=C2/CC(c3ccccc3)Oc3ccccc32)cc1 (stereo not given) | -8.9 | -17.3 | . | . | . | -3.1 | .
c1ccc(NCc2cccnc2)cc1 | -11.7 | -27.3 | . | . | . | -0.5 | .
O=C(Nc1ccc(-c2nc3ccc(NC(=O)c4cccs4)cc3[nH]2)cc1)c1cccs1 | -10.3 | -11.1 | . | . | . | 53.4* | 46.9*
Cc1cccn2c(=O)c(C=Nc3ccccc3)c(NCc3ccco3)nc12 | 20.2 | -25.2 | -2.9 | 5.2 | -13.3 | 23.9* | 3.8
SMILES | PLK1 inh | Plk1 PBD FP | ROCK2 blocker | PKA inh | JNK3 blocker | FAK blocker | FAK inh confirm
CC(C)c1nc(SCC(=O)Nc2nc3c(s2)CCCC3)c2ccccc2n1 | -1.9 | 10.1 | . | . | . | 19.6* | 8.1
O=C(Nc1ccc(N2CCCC2)cc1)C(c1ccccc1)c1ccccc1 | -8.6 | -22.5 | . | . | . | 45.8* | 29.3*
O=C(NCc1ccccn1)c1ccc(N2CCCC2=O)cc1 | 0.4 | -0.6 | -0.8 | -0.9 | 6.9 | 7.4 | .
CCOC(=O)c1c(C)[nH]c(O)c1C=Nc1ccc(Cl)cc1 | -13.4 | 14.2 | . | . | . | 14.2 | .
CC(=O)c1ccc(NCC(=O)N2CCN(c3ccccc3)CC2)cc1 | -19.6 | -16.9 | . | . | . | 19.8* | 19.2*
CN(C)c1cc2c(c(N(C)C)c1)C(=O)c1ccccc1C2=O | -4.6 | 15.7 | . | . | . | 48.6* | 24.0*
CNc1cccccc1=S | -14.2 | 20.9 | 4.2 | 10.8 | -4.1 | 43.6* | 0.8
O=C(Cc1ccc(S(=O)(=O)N2CCOCC2)s1)Nc1ccc2c(c1)CCC2 | -7.1 | -8.8 | -4.0 | -1.9 | 4.0 | 0.8 | .
Cc1cc2cc(CNC(=O)Cc3cccs3)ccc2n1C | . | . | 0.4 | 1.9 | -0.3 | . | .
O=C1NC(=S)N/C1=C\c1cccc([N+](=O)[O-])c1 | 28.3 | 0.2 | . | . | . | 0.2 | .
CC(C)(C)C(=O)c1sc(Nc2ccccc2)nc1N | -9.9 | -1.2 | 27.2* | 14.3 | 7.0 | 32.4* | 18.6
O=C(N/N=C/c1ccc2ccccc2c1)c1ccc(COc2ccc3c(c2)CCC3)o1 | -11.2 | -20.3 | . | . | . | 33.5* | 24.0*
CCc1ccc2nc(N3CCN(C)CC3)c(C#N)cc2c1 | -1.7 | -3.9 | 4.9 | -2.1 | 4.8 | -2.0 | .
Nc1c(Nc2ccccc2)c2ccccc2oc1=O | -6.4 | -12.2 | 4.8 | 9.4 | -13.3 | -0.8 | .
COc1ccc(-c2coc3cc4oc(=O)cc(C)c4cc23)cc1F | -14.6 | -24.0 | . | . | . | 35.8* | 22.6*
OCCN1CCN(C(=S)c2ccc(Br)cc2)CC1 | -17.6 | 7.8 | . | . | . | 0.8 | .
Cc1cc(C)c(C)c(OCC(=O)N2CCCCCC2)c1 | -4.7 | 29.8 | . | . | . | 2.0 | .
Cc1cccn2c(=O)c(C=NCCO)c(NCc3ccco3)nc12 | -10.1 | -18.1 | . | . | . | 11.2 | .
CCOC(=O)C1CCN(C(=O)Nc2ccc3nc(-c4ccco4)c(-c4ccco4)nc3c2)CC1 | 7.8 | -5.9 | . | 9.0 | . | 92.9* | 5.1
CCOCCOC(=O)C1=C(C)NC2=C(C(=O)CC(c3cccs3)C2)C1c1ccsc1 (stereo not given) | 5.5 | 16.3 | -8.8 | -6.2 | 2.5 | 22.1* | 21.1*
Cc1ccc(Cn2ccc(NC(=O)c3noc4c3CCc3ccccc3-4)n2)cc1 | -2.8 | 3.7 | . | . | . | 3.5 | .
CCOC(=O)c1ccc(Nc2nc(-c3cccnc3)nc3ccccc23)cc1 | -6.3 | -20.8 | . | . | . | 21.5* | 9.8
COCCNC(=O)C(c1ccc(C)o1)N(C(=O)c1snc(C(N)=O)c1N)c1cccc(C)c1 (stereo not given) | -2.2 | -34.6 | -1.6 | -1.0 | -0.8 | 20.1* | 5.9
c1ccc2c(c1)CCN2CCN1CCc2ccccc21 | . | . | 1.2 | -1.7 | 1.0 | . | .
CCOC(=O)c1sc(Nc2ccccc2)nc1C | 2.3 | -16.3 | . | . | . | 11.8 | .
COC(=O)/C(=C/Nc1ccc(O)cc1)[N+](=O)[O-] | 3.2 | -5.7 | . | . | . | 37.9* | -2.6
CCOc1ccccc1NC(=O)CCSc1nc2n[nH]c(C)c2c(=N)n1-c1ccccc1Cl | . | . | . | 8.4 | . | . | .
COc1cccc(C(=O)NC2CC3CCCC(C2)N3CC(=O)Nc2ccccc2)c1 (stereo not given) | 7.8 | 11.0 | -2.8 | -2.6 | 0.9 | 22.4* | 7.4
COC(=O)c1cc(CN2CCN(c3ccccc3C)CC2)ccc1O | 6.2 | 18.8 | . | . | . | 0.7 | .
CC(C)N1CCc2c(sc(N)c2C#N)C1 | . | . | -2.7 | 4.3 | 6.7 | . | .
